From PubChem BioAssay (NCI)
This is part of a sample that, as a whole, favours compounds with a hit. Of some 79,000 tested, about 15% had one in any assay. A number with no mark means an inactive call. The source made the active and inactive calls. No stated cut-off is given here; in the data, active means growth inhibition above about 70%; inactive means the rest.

Experiments:
[1] = NCI Yeast Anticancer Drug Screen. Data for the wt1 strain (AID 149);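 further: 0% = growth of vehicle-treated wt1 cultures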; settings: S. cerevisiae wt1 strain (SPY 50644) growth inhibition, hits give high values
How it was run: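 Each compound is tested on wt1 yeast and the loss of growth versus vehicle gives the inhibition value.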

[2] = NCI Yeast Anticancer Drug Screen. Data for the mgt1 strain (AID 153); settings: S. cerevisiae mgt1 mutant growth inhibition, hits give high values
How it was run: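 Genetically defined yeast (mgt1) treated with compound; inhibition of growth expressed against vehicle-treated controls.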

[3] = NCI Yeast Anticancer Drug Screen. Data for the rad50 strain (AID 155);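 further: 0% = growth of vehicle-only cultures of the same strain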; settings: S. cerevisiae rad50 strain growth inhibition, hits give high values
How it was run: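 Vehicle-treated cultures provide the reference for the growth inhibition reported for compound-exposed, repair-deficient yeast.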

[4] = NCI Yeast Anticancer Drug Screen. Data for the mec2-1 strain (AID 157); settings: S. cerevisiae mec2-1 strain, hits give high values
How it was run: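 Readout is yeast growth inhibition, normalised to vehicle-treated controls, in the mec2-1 strain exposed to compound.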

[5] = NCI Yeast Anticancer Drug Screen. Data for the rad14 strain (AID 159);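 further: 0% = growth of vehicle-treated control cultures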; settings: S. cerevisiae rad14 strain growth inhibition, hits give high values
How it was run: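 Inhibition of growth is reported for a repair-deficient yeast mutant following compound treatment, calculated relative to cultures that received vehicle.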

[6] = NCI Yeast Anticancer Drug Screen. Data for the sgs1 mgt1 strain (AID 161);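 further: 0% = growth of cultures given vehicle only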; settings: S. cerevisiae sgs1 mgt1 strain, hits give high values
How it was run: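 Growth of a repair-deficient yeast mutant was monitored after compound treatment and expressed as inhibition relative to vehicle-treated cultures.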

[7] = NCI Yeast Anticancer Drug Screen. Data for the CLN2oe strain (AID 163);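 further: 0% = growth of vehicle-only control cultures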; settings: S. cerevisiae CLN2oe strain, hits give high values
How it was run: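 Values reflect how much compound exposure reduced yeast growth, referenced to vehicle-exposed cells. Assay organism is a strain with a defined genetic change affecting cell-cycle control.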

[8] = NCI Yeast Anticancer Drug Screen. Data for the cln2 rad14 strain (AID 165);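 further: 0% = growth equal to vehicle treated cultures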; settings: S. cerevisiae cln2 rad14 strain, hits give high values
How it was run: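 Relative to vehicle controls, growth inhibition of compound-treated cln2 rad14 yeast was recorded.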

[9] = NCI Yeast Anticancer Drug Screen. Data for the bub3 strain (AID 167); settings: S. cerevisiae bub3 mutant strain, hits give high values
How it was run: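 Mutant yeast screening strain plus compound; vehicle-treated cultures serve as the 0% inhibition reference.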

[10] = NCI Yeast Anticancer Drug Screen. Data for the wt2 strain (AID 169); settings: S. cerevisiae wt2 strain growth inhibition, hits give high values
How it was run: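 Values express reduction in yeast growth under compound treatment, referenced to vehicle-treated cells.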

[11] = NCI Yeast Anticancer Drug Screen. Data for the sgs1 strain (AID 173);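 further: 0% = growth of vehicle-only control cultures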; settings: S. cerevisiae sgs1 mutant, hits give high values
How it was run: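 Treat defined-mutant yeast with compound; measure growth; calculate inhibition relative to vehicle-treated cells.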

[12] = NCI Yeast Anticancer Drug Screen. Data for the mlh1 rad18 strain (AID 175); settings: S. cerevisiae mlh1 rad18 strain growth inhibition, hits give high values
How it was run: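 Test agents were incubated with a yeast strain of defined genotype (DNA damage repair defect). Inhibition of growth was derived by comparison with vehicle-exposed cultures.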

[13] = NCI Yeast Anticancer Drug Screen. Data for the rad18 strain (AID 177); settings: S. cerevisiae rad18 mutant growth inhibition, hits give high values
How it was run: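 A genetically defined yeast mutant impaired in DNA damage repair was treated with test compounds, then its growth was measured against cultures receiving vehicle alone.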

[14] = NCI Yeast Anticancer Drug Screen. Data for the rad50EPP+ strain (AID 151);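 further: 0% = growth of vehicle-treated control cultures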; settings: S. cerevisiae rad50 mutant strain, hits give high values
How it was run: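 Exposing the rad50EPP+ strain to each compound, growth was compared with vehicle-only cultures to give inhibition.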

[15] = NCI Yeast Anticancer Drug Screen. Data for the mlh1 strain (AID 171);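 further: 0% = growth of vehicle-treated control cultures of the same strain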; settings: S. cerevisiae mlh1 strain growth inhibition, hits give high values
How it was run: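 Steps: expose the defined-mutant yeast strain to compound; expose a parallel culture to vehicle; measure growth; express compound effect as inhibition relative to the vehicle culture.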

[16] = at 5.0 µM (retest, dose inferred, filed as 0.5)
[17] = at 50.0 µM (retest, dose inferred, filed as 5.0)

O=C(O)[C@H]1[C@@H](C2CCCCC2)O[C@@H](C2CCCCC2)O[C@H]1C(F)(F)F
growth inhibition ([1]; at 1.2 µM): -3%
growth inhibition ([1]; at 3.7 µM): 0%
growth inhibition ([1]; at 11.0 µM): 0%
growth inhibition ([1]; at 33.0 µM): 0%
growth inhibition ([1]; at 100.0 µM): 1%
growth inhibition ([2]; at 1.2 µM): 0%
growth inhibition ([2]; at 3.7 µM): -4%
growth inhibition ([2]; at 11.0 µM): 10%
growth inhibition ([2]; at 33.0 µM): -17%
growth inhibition ([2]; at 100.0 µM): 0%
growth inhibition ([3]; at 1.2 µM): -4%
growth inhibition ([3]; at 3.7 µM): -5%
growth inhibition [3, 16]: -46%
growth inhibition ([3]; at 11.0 µM): -19%
growth inhibition ([3]; at 33.0 µM): -4%
growth inhibition [3, 17]: 61%
growth inhibition ([3]; at 50.0 µM): 88.1% (active)
growth inhibition ([3]; at 100.0 µM): -2%
growth inhibition ([4]; at 1.2 µM): 2%
growth inhibition ([4]; at 3.7 µM): -2%
growth inhibition [4, 16]: -19%
growth inhibition ([4]; at 11.0 µM): 1%
growth inhibition ([4]; at 33.0 µM): -4%
growth inhibition [4, 17]: 16%
growth inhibition ([4]; at 50.0 µM): 91.8% (active)
growth inhibition ([4]; at 100.0 µM): 5%
growth inhibition ([5]; at 1.2 µM): -1%
growth inhibition ([5]; at 3.7 µM): -1%
growth inhibition ([5]; at 11.0 µM): 0%
growth inhibition ([5]; at 33.0 µM): 0%
growth inhibition ([5]; at 100.0 µM): -1%
growth inhibition [6, 16]: -25%
growth inhibition [6, 17]: 12%
growth inhibition ([6]; at 50.0 µM): 85.5% (active)
growth inhibition ([7]; at 1.2 µM): -1%
growth inhibition ([7]; at 3.7 µM): -1%
growth inhibition ([7]; at 11.0 µM): -13%
growth inhibition ([7]; at 33.0 µM): -8%
growth inhibition ([7]; at 100.0 µM): 4%
growth inhibition [8, 16]: -11%
growth inhibition [8, 17]: -8%
growth inhibition ([8]; at 50.0 µM): 87.3% (active)
growth inhibition ([9]; at 1.2 µM): -4%
growth inhibition ([9]; at 3.7 µM): 2%
growth inhibition [9, 16]: -20%
growth inhibition ([9]; at 11.0 µM): 3%
growth inhibition ([9]; at 33.0 µM): -2%
growth inhibition [9, 17]: 5%
growth inhibition ([9]; at 50.0 µM): 87.8% (active)
growth inhibition ([9]; at 100.0 µM): -1%
growth inhibition ([10]; at 1.2 µM): -2%
growth inhibition ([10]; at 3.7 µM): -3%
growth inhibition ([10]; at 11.0 µM): -3%
growth inhibition ([10]; at 33.0 µM): -4%
growth inhibition ([10]; at 100.0 µM): -1%
growth inhibition ([11]; at 1.2 µM): -2%
growth inhibition ([11]; at 3.7 µM): 0%
growth inhibition ([11]; at 11.0 µM): 1%
growth inhibition ([11]; at 33.0 µM): 1%
growth inhibition ([11]; at 100.0 µM): 1%
growth inhibition [12, 16]: -3%
growth inhibition [12, 17]: 18%
growth inhibition ([12]; at 50.0 µM): 83.8% (active)
growth inhibition ([13]; at 1.2 µM): -6%
growth inhibition ([13]; at 3.7 µM): -4%
growth inhibition ([13]; at 11.0 µM): -8%
growth inhibition ([13]; at 33.0 µM): -6%
growth inhibition ([13]; at 100.0 µM): -2%

CC(O)CN1C(=O)c2cccc3cc([N+](=O)[O-])cc(c23)C1=O (stereo not drawn)
growth inhibition ([14]; at 1.2 µM): 10%
growth inhibition ([14]; at 3.7 µM): 8%
growth inhibition ([14]; at 11.0 µM): 18%
growth inhibition ([14]; at 33.0 µM): 55%
growth inhibition ([14]; at 100.0 µM): 60%
growth inhibition ([2]; at 1.2 µM): -23%
growth inhibition ([2]; at 3.7 µM): 4%
growth inhibition ([2]; at 11.0 µM): 6%
growth inhibition ([2]; at 33.0 µM): 15%
growth inhibition ([2]; at 100.0 µM): 23%
growth inhibition ([3]; at 1.2 µM): -2%
growth inhibition ([3]; at 3.7 µM): 27%
growth inhibition [3, 16]: 56%
growth inhibition ([3]; at 11.0 µM): 75% (active)
growth inhibition ([3]; at 33.0 µM): 88% (active)
growth inhibition [3, 17]: 78% (active)
growth inhibition ([3]; at 50.0 µM): 50.9%
growth inhibition ([3]; at 100.0 µM): 91% (active)
growth inhibition ([5]; at 1.2 µM): 2%
growth inhibition ([5]; at 3.7 µM): 12%
growth inhibition ([5]; at 11.0 µM): 14%
growth inhibition ([5]; at 33.0 µM): 19%
growth inhibition ([5]; at 100.0 µM): 21%
growth inhibition [6, 16]: -13%
growth inhibition [6, 17]: 15%
growth inhibition ([6]; at 50.0 µM): 58%
growth inhibition ([7]; at 1.2 µM): 20%
growth inhibition ([7]; at 3.7 µM): 0%
growth inhibition ([7]; at 11.0 µM): -2%
growth inhibition ([7]; at 33.0 µM): -5%
growth inhibition ([7]; at 100.0 µM): -5%
growth inhibition [8, 16]: 5%
growth inhibition [8, 17]: 33%
growth inhibition ([8]; at 50.0 µM): 13.4%
growth inhibition ([9]; at 1.2 µM): -8%
growth inhibition ([9]; at 3.7 µM): -6%
growth inhibition [9, 16]: 8%
growth inhibition ([9]; at 11.0 µM): -11%
growth inhibition ([9]; at 33.0 µM): -21%
growth inhibition [9, 17]: 32%
growth inhibition ([9]; at 50.0 µM): 39.4%
growth inhibition ([9]; at 100.0 µM): -30%
growth inhibition ([10]; at 1.2 µM): -27%
growth inhibition ([10]; at 3.7 µM): -18%
growth inhibition ([10]; at 11.0 µM): -13%
growth inhibition ([10]; at 33.0 µM): -12%
growth inhibition ([10]; at 100.0 µM): 2%
growth inhibition ([15]; at 1.2 µM): 5%
growth inhibition ([15]; at 3.7 µM): 4%
growth inhibition ([15]; at 11.0 µM): 14%
growth inhibition ([15]; at 33.0 µM): 50%
growth inhibition ([15]; at 100.0 µM): 47%
growth inhibition ([11]; at 1.2 µM): -6%
growth inhibition ([11]; at 3.7 µM): -15%
growth inhibition ([11]; at 11.0 µM): 6%
growth inhibition ([11]; at 33.0 µM): 15%
growth inhibition ([11]; at 100.0 µM): 30%
growth inhibition [12, 16]: 25%
growth inhibition [12, 17]: 73% (active)
growth inhibition ([12]; at 50.0 µM): 83.3% (active)
growth inhibition ([13]; at 1.2 µM): -11%
growth inhibition ([13]; at 3.7 µM): 2%
growth inhibition ([13]; at 11.0 µM): 9%
growth inhibition ([13]; at 33.0 µM): 67%
growth inhibition ([13]; at 100.0 µM): 88% (active)
